# MT1-MMP txn act – activates MT1-MMP transcription; HT1080 MT1-MMP promoter luciferase reporter, luminescence, overnight; stronger effect = higher value; activation factor at 10 µM; 86,000 tested, 0.16% active;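 active = activation factor of at least 2 for MT1-MMP transcription at 10 µM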
# LYP act – LYP (human) phosphatase activation | 96,000 tested, 0.11% active | activation, % at 2 µM | AID 697 | recombinant LYP, DiFMUP fluorescence; 0 = plate median, 100 = signal doubled | Q9Y2R2;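 active = activation at 2 µM above a set limit, the mean plus 5 SD, cut at about 37% in these data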
# PTPN22 inh 2 – inhibitors of human LYP (PTPN22) phosphatase | Q9Y2R2 | recombinant LYP catalytic domain, DiFMUP fluorescence | inhibition, % at 2 µM | 96,000 tested, 0.21% active;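 active = inhibition at 2 µM at or above a set limit, the screen mean plus 3 SD, cut at about 24% in these data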;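 also: 0% = DMSO with enzyme and 100% = enzyme fully blocked by orthovanadate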
# TNAP act DEA – activators of human TNAP at intermediate phosphate acceptor | activation factor at 20 µM | 64,000 tested, under 10 active | purified TNAP, CDP-star luminescence, 100 mM DEA, 30 min; stronger effect = higher value; scale: 0 levamisole-inhibited, 1 vehicle-only enzyme;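 active = activation factor of at least 2 at 20 µM, relative to controls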
# PLAP activator – activators of human placental alkaline phosphatase. purified PLAP enzyme, luminescent substrate read-out; stronger effect = higher value. activation fold at 20 µM. P05187. AID 696. 96,000 tested, 1.2% active; in the data active = activation fold above about 2
# The depositor's hits bear a star; x = no result shown. Only some compounds are listed: those with a hit (about 1.6% of all), similar ones and a draw of the others.
SMILES,MT1-MMP txn act,LYP act,PTPN22 inh 2,TNAP act DEA,PLAP activator
COC(=O)c1ccc(C(/C=C/[C@@H](C)C(=O)N(C)C)NC(=O)OCc2ccccc2)cc1 (stereo partly drawn),1.1,x,x,x,x
N#CC1=C(N2CCCCC2)c2cc3c(n2C1=O)CCCC3,1,11,-7,x,1.2
S=c1[nH]nc(-c2cc(-c3ccco3)[nH]n2)n1-c1ccccc1Cl,1.3,10,-13,x,1.8
CCC(CO)n1c(SCc2cc(=O)oc3cc(C)ccc23)nc2ccccc2c1=O (stereo not drawn),1.1,0,3,x,2.7*
COC(=O)[C@@]1(Cc2ccccc2)[C@H]2c3cc(C(=O)N4CCCC4)n(Cc4nc5ccccc5[nH]4)c3C[C@H]2CN1C(=O)c1ccccc1,1.2,x,x,x,x
O=C(Oc1c(Cl)cc(Cl)c2cccnc12)c1ccco1,1.2,4,-7,x,2.1*
COC(=O)[C@@H]1C[C@@]2(O)[C@@H](O)[C@@H](O)[C@@H](O)C[C@H]2N1Cc1cc(F)ccc1F,1,x,x,x,x
CCN1CCN(CCCNC(=O)C2c3ccccc3C(=O)N(C)C2c2ccc(OC)cc2)CC1 (stereo not drawn),1.1,14,-15,0.9,1.3
COCCN(C(=O)Cc1cccs1)C(C(=O)NCc1ccc(OC)cc1)c1ccc(C(C)C)cc1 (stereo not drawn),x,x,x,x,2.6*
O=C(Nc1ccc2nc(-c3ccc4nc[nH]c4c3)[nH]c2c1)c1cccs1,1.2,-20,22,x,2.1*
Oc1ccc(Cl)cc1-c1cc(-c2ccco2)[nH]n1,1.4,1,-4,x,1.5
CCOC(=O)N1CCN(C(=O)CCCn2c(=S)[nH]c3ccc(Br)cc3c2=O)CC1,1,0,1,x,2*
COc1ccc(C(=O)Oc2c(CN3CCOCC3)cc(Cl)c3cccnc23)cc1,0.9,0,-2,1,2*
Cc1cc(C)nc(NC2=NCC(=O)N2c2ccccc2)n1,1,-11,13,0.9,2.4*
CCOc1ccc(CC(=O)N2CCN(c3ccc(N4CCOCC4)nn3)CC2)cc1OCC,1,x,x,1,1.6
CC1=NN(C(=O)c2cccc(Cn3nc(C)c([N+](=O)[O-])c3C)c2)C(O)(C(F)(F)F)C1 (stereo not drawn),x,-2,5,x,2.1*
COC(=O)c1ccc(C(NC(=O)OCc2ccccc2)/C(C)=C/[C@@H](C)C(=O)N2CCN(C)CC2)cc1 (stereo partly drawn),1.1,x,x,x,x
Cc1ccc(Sc2cc(Cl)nc(N)n2)cc1,x,-2,5,x,1
Cc1c(NC2=NC(C)(C)Cc3ccccc32)c(=O)n(-c2ccccc2)n1C,1.3,2,-2,x,x
COC(=O)[C@@H]1CCCN1C(=O)[C@H]1C[C@@H]1[C@H](NC(=O)OCc1ccccc1)c1ccccc1,1.2,x,x,x,x
CCOC(=O)CC(=O)CSc1nc2cc(C)ccc2cc1C,1.3,2,-2,x,1.1
Cc1ccc(NC(=O)CN2C(=O)S/C(=C\c3cccn3C)C2=O)cc1,x,-6,10,x,0.8
COCCCNC(=O)c1cccn2c(=O)c3cc4ccccc4cc3nc12,1.9,-42,43*,x,1.3
COc1ccc(N2C(=O)CN=C2Nc2nc(C)cc(C)n2)cc1,1.1,6,-9,1,2.3*
Cn1c(CSc2nc3ccccc3s2)nc2ccccc21,1.7,-4,2,1,1.2
SMILES,MT1-MMP txn act,LYP act,PTPN22 inh 2,TNAP act DEA,PLAP activator
Cc1n[nH]c(C)c1S(=O)(=O)N(CC(=O)NC1CCCC1)c1ccc(C(C)C)cc1,1.2,-4,2,1,2.3*
COC(=O)c1cc(C(=O)c2ccc(Cl)cc2Cl)cn1C,x,-2,6,x,0.9
COC(=O)c1ccc(Nc2cc(C)nc3ncnn23)cc1,1.2,8,-10,0.9,2.2*
C[C@@H](C(=O)N[C@@H](CO)Cc1ccccc1)[C@H]1C[C@]1(C)[C@H](NC(=O)OCc1ccccc1)c1ccccc1,1.2,x,x,x,x
Nc1ncnc2nc(SCC(=O)N3CCN(c4ccccc4)CC3)[nH]c12,1,1,2,0.6,1.9
Clc1cccc2sc(N3CCOCC3)nc12,2.1*,-8,6,0.9,x
CCc1nnc(NC(=O)CN2C(=O)c3ccccc3S2(=O)=O)s1,1,-1,2,1.1,1.3
CCOC(=O)C1C(=O)Nc2nc3ccccc3n2C1C(C)C (stereo not drawn),1.2,-8,7,0.1,1.3
COc1ccc(OCCSc2ncnc3nc[nH]c23)cc1,x,8,-11,1.1,2*
CCOc1ccc(-c2csc(N)c2C(=O)OC)cc1,x,-29,30*,x,1.5
COC(=O)CCCCCN1C(=O)NC(CC2CC2)C(C(=O)OCc2ccccc2)=C1C (stereo not drawn),1.1,x,x,x,x
Cc1nc(-c2ccccc2)sc1-c1nc(-c2cccs2)ncc1S(=O)(=O)c1ccccc1,x,-7,5,x,1
CC(C)c1cccc2nc3c(c([Si](C)(C)C)c12)Cn1c-3cccc1=O,1.1,x,x,x,x
CC1(C)C(N(O)C(=O)Nc2ccc(Cl)cc2)N(c2ccc(Cl)cc2)C(=O)N1CC(=O)NN (stereo not drawn),1.1,-6,9,x,2*
O=C(CN(C(=O)Cn1nnc(-c2ccccc2F)n1)c1cccc2c1CCCC2)NCc1ccccc1,x,-9,7,x,x
CC(C)C(=O)NC(c1ccco1)c1ccc2cccnc2c1O (stereo not drawn),x,-8,6,1.1,1.8
Cc1ccc(N2C(=O)c3n[nH]c(C)c3C2c2ccco2)cc1 (stereo not drawn),1.7,-5,4,x,1.5
O=C(N/N=C/c1ccc(O)c(O)c1)c1ccc(CSc2cccc3cccnc23)cc1,1.4,-6,8,x,1.3
CCc1c2c(nc3ccc(OC)cc13)OC(C)C2 (stereo not drawn),1.3,x,x,x,x
CC(O)CNc1nc2ccccc2n1-c1ncnc2sc3c(c12)CCC3 (stereo not drawn),1.1,-2,1,1.5,2.7*
O=C(c1cc(C2CC2)on1)N1CCN(c2ccccc2)CC1,x,-5,5,x,1.2
Cc1ccc(CNC(=O)c2ccccc2N)cc1,1.2,-59,60*,x,0.8
Cc1ccc(NC(=O)NNC(=O)C2CC(c3cccnc3)=NO2)cc1 (stereo not drawn),x,3,-1,x,2*
Cc1ccc(Cn2ccc(NC(=O)CCSc3nc(-c4ccco4)cc(C(F)(F)F)n3)n2)cc1,1.3,1,-4,1,1.3
Nn1c(SCc2nc3ccccc3[nH]2)nnc1-c1cccnc1,1.1,x,x,1,2*
CN1CCN(CC#CCn2c3ccccc3c3ccccc32)CC1,1.3,5,-7,0.9,1.4
CCC1(CC)Cc2ccccc2C(Nc2c(C)n(C)n(-c3ccccc3)c2=O)=N1,1,-1,2,x,2*
Cc1onc(-c2c(F)cccc2Cl)c1C(=O)Nc1cccc2nsnc12,1,9,-9,0.9,1
